Assay outcomes deposited in PubChem BioAssay by several laboratories.
HSP90 inh: blocks HSP90-mediated luciferase refolding in reticulocyte lysate | AID 1789 | Rabbit reticulocyte lysate, luciferase refolding luminescence, 3 h | hit rate 0.91% among 290,000 | inhibition, % at 5.6 µM;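 active = inhibition above the screen-wide mean plus 3 SD, computed separately per campaign, cut at about 16% in these data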;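 note: 0% = DMSO wells and 100% = 60 µM geldanamycin wells; inhibitors lower the luminescence because luciferase stays unfolded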
SENP6 block: blocks the human protease SENP6 | Q9GZR1 | Recombinant SENP6 catalytic domain, aminoluciferin luminescence | inhibition, % at 10 µM | hit rate 1.8% among 330,000 | AID 2599;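 active = inhibition above about 50% at the single tested dose, limit read from the data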;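 note: plate controls were DMSO wells with enzyme for no effect and DMSO wells lacking enzyme for full effect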
SENP8 block-1: inhibitors of human SENP8 protease. purified SENP8, Z-RLRGG-aminoluciferin cleavage, luminescence. inhibition, % at 10 µM. hit rate 1.2% among 330,000; in the data active = inhibition above about 50%
Target sequence (Q96LD8 whole entry, looked up): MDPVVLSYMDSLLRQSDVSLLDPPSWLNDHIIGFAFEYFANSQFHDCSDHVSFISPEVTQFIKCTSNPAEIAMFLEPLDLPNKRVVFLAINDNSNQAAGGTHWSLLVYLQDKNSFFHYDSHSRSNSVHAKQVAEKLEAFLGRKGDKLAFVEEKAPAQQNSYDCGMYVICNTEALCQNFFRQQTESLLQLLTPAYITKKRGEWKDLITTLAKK
Platelet DG rel: modulates dense granule release in human platelets | human platelet-rich plasma, SFLLRN dense granule ATP release, luminescence | inhibition, %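 (compounds screened at 7.5 µM in platelet-rich plasma)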 | hit rate 0.22% among 300,000;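 active = mean replicate score, as percent of positive control, at or above 50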
SENP8 block-2: blocks human SENP8 cleavage of Nedd8 substrate | inhibition, % at 20 µM | hit rate 0.64% among 360,000 | recombinant SENP8, Nedd8 substrate fluorescence | Q96LD8; in the data active = inhibition mostly above about 40%, no sharp cut-off; inactive = mostly below about 27%
SENP7 inh: inhibitors of human SENP7 protease; inhibition, % at 5 µM; hit rate 1.5% among 330,000; recombinant SENP7, Z-RLRGG-aminoluciferin luminescence, 40 min;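 active = inhibition above about 50% at the single test dose, limit read from the data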;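 note: plate controls were DMSO with enzyme for no effect and no enzyme buffer wells for full effect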
SENP8 confirm: confirmation of human SENP8 protease inhibitors. shares compounds with SENP7 inh. Recombinant SENP8, Z-RLRGG-aminoluciferin luminescence, 60 min. inhibition, % at 12.5 µM. hit rate 40% among 6,200. AID 488912;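 active = mean inhibition across replicates above about 50%, limit read from the data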
SENP6 confirm: human SENP6 inhibition, confirmed. shares compounds with SENP7 inh. inhibition, % at 12.5 µM. recombinant SENP6, Z-RLRGG-aminoluciferin luminescence. hit rate 58% among 6,200
SENP7 conf: confirmation of human SENP7 protease inhibitors; recombinant SENP7, Z-RLRGG-aminoluciferin luminescence, 40 min; shares compounds with SENP7 inh; inhibition, % at 12.5 µM; hit rate 69% among 6,200
Casp3 SENP sel: selectivity test for SENP inhibitors: human caspase-3 inhibition. shares compounds with SENP7 inh. purified caspase-3, Z-DEVD-aminoluciferin luminescence, 60 min. inhibition, % at 12.5 µM. hit rate 60% among 6,200. AID 488918;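 active = mean inhibition above about 50%, limit read from the data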;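 note: plate controls were enzyme with DMSO for no effect and wells without caspase-3 for full effect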
Target sequence (P42574 28-227 limits assumed): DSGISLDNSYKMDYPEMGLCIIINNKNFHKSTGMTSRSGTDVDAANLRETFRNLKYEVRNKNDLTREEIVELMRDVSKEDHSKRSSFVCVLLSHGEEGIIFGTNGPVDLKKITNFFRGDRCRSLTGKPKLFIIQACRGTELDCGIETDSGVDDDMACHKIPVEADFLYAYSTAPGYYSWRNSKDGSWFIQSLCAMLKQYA
SENP luc ctr: interferes with luciferase luminescence in SENP counter-screen; Pre-incubated SENP8/Z-RLRGG-aminoluciferin, luciferase luminescence interference; shares compounds with SENP7 inh; inhibition, % at 12.5 µM; AID 488919; hit rate 39% among 6,200;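 active = mean inhibition above about 50% when retested at one dose, limit read from the data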;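 note: plate controls were DMSO wells with completed reaction for no effect and substrate without enzyme for full effect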
The depositor's hits bear a star; · = not tested or not shown. Shown are actives, neighbours in structure and some others; about 2.8% of the full set was active somewhere.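 Rule for the calls, unless noted: active = mean inhibition above about 50% in the one-dose retest (limit read from the data); inactive = the rest.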

SMILES | HSP90 inh | SENP6 block | SENP8 block-1 | Platelet DG rel | SENP8 block-2 | SENP7 inh | SENP8 confirm | SENP6 confirm | SENP7 conf | Casp3 SENP sel | SENP luc ctr
COC(=O)[C@]1(CC(C)C)N[C@H](c2ccc(-c3ccc(F)cc3)c(OC)c2)[C@@H]2C(=O)N(C)C(=O)[C@@H]21 | · | 8 | 2 | 3 | -92 | 3 | · | · | · | · | ·
CCCc1cc(-c2nc(N)ncc2-c2csc(C)n2)c(O)cc1OC | -2 | 19 | 5 | 14 | 5 | -11 | · | · | · | · | ·
COc1ccc(CC(C)Nc2cccc(SC)c2)cc1 (stereo unspecified) | 1 | -9 | 0 | 3 | 7 | 8 | · | · | · | · | ·
O=c1[nH]c(Nc2ccc(F)cc2)cc2ccccc12 | 16* | 85* | 85* | 10 | -273 | 92* | 52* | 76* | 48 | 10 | 9
Clc1cc(Cl)c2nc(N3CCCCC3)sc2c1 | -3 | 67* | 27 | 10 | 16 | 47 | 18 | 9 | 25 | 17 | 11
Cc1c(OCC(=O)N2CCC(C(=O)NCCCC(=O)O)CC2)ccc2c1oc(=O)c1ccccc12 | -1 | -2 | -3 | -4 | -409 | -4 | · | · | · | · | ·
Cc1cc2nc(-c3ccc(SCC(=O)Nc4ccc5c(c4)OCCO5)nc3)[nH]c2cc1C | -1 | 9 | -9 | 0 | -252 | 31 | · | · | · | · | ·
COc1ccc(C(=O)O/N=C(/C)c2cccs2)cc1 | -4 | 98* | 97* | 59* | 22 | 99* | 12 | 101* | 104* | 99* | 99*
Cn1ncc(Cl)c1C(=O)N1CCN(c2ccc(F)cc2)CC1 | 2 | 8 | -6 | 5 | 6 | -12 | · | · | · | · | ·
CCCCC#Cc1ccc2c(c1)COc1c3ccccc3nn1-2 | · | 85* | 79* | 5 | -2 | 81* | 22 | 34 | 33 | 67* | 10
C/C(=N\OC(=O)c1ccc(F)cc1)c1nccs1 | 3 | 74* | 35 | 1 | 9 | 84* | 22 | 25 | 50* | 56* | 21
O=C(Nc1nc2ccsc2c(=O)s1)c1ccc(F)cc1Cl | 8 | 89* | 86* | 8 | -104 | 98* | 44 | 52* | 45 | 52* | 4
CSc1nnc(C2CCN(CC(=O)Nc3ccccc3N3CCOCC3)CC2)n1C(C)C | 2 | -31 | -1 | 3 | 6 | 4 | · | · | · | · | ·
CCCN(C(=O)c1cccc(S(=O)(=O)N2CCCc3ccccc32)c1)C1CCS(=O)(=O)C1 (stereo unspecified) | · | 2 | -10 | · | 9 | 5 | · | · | · | · | ·
COc1ccc(NC(=O)Nc2cc(C)ccc2F)cc1 | 3 | 92* | 88* | 32 | 14 | -5 | 1 | 92* | 101* | 91* | 59*
O=C(O)COn1c(-c2ccccc2)nc2ccc([N+](=O)[O-])cc21 | 4 | 82* | 70* | 2 | 4 | 88* | 1 | 0 | 33 | 53* | 56*
Cc1ccc(-c2cnn(-c3ccccc3)c2N)cc1 | 14 | 91* | 89* | 52* | 12 | 95* | 93* | 94* | 101* | 95* | 62*
O=[N+]([O-])c1nn(-c2ccc3c(c2)OCCO3)n(O)c1=NC1CCCCC1 | 1 | 28 | 3 | -9 | 26 | 4 | · | · | · | · | ·
CC(=O)c1cnc2cc(-c3ccc(C)cc3)nn2c1C | -4 | 67* | 45 | -2 | -268 | -1 | 50* | 33 | 72* | 66* | 17
Cc1ncoc1C(=O)Nc1cccc(Cl)c1 | -4 | 50* | 35 | 13 | 7 | 64* | 60* | 58* | 86* | 80* | 57*
Cc1csc2c(N3CCN(C(=O)NC(C)(C)C)CC3)ncnc12 | 1 | -43 | 1 | 1 | 19 | 7 | · | · | · | · | ·
O=C(N/C=C/c1ccccc1)c1ccccc1 | · | 71* | 58* | 8 | -16 | 41 | -6 | 46 | 82* | 63* | 36
Clc1ccc2oc(-c3ccccc3)nc2c1 | 0 | -43 | 63* | 2 | 8 | 83* | 10 | 55* | 91* | 26 | 2
C#CCCOC(=O)Nc1ccccc1 | 1 | -24 | 11 | 10 | 20 | -3 | · | · | · | · | ·
C=CC[C@H](CC(=O)N(CCO)Cc1ccccc1)C(=O)NCCOC(=O)[C@H](CC=C)CC(=O)OC(C)(C)C | · | -9 | -18 | · | 0 | -11 | · | · | · | · | ·
SMILES | HSP90 inh | SENP6 block | SENP8 block-1 | Platelet DG rel | SENP8 block-2 | SENP7 inh | SENP8 confirm | SENP6 confirm | SENP7 conf | Casp3 SENP sel | SENP luc ctr
Cc1cccc(/C=N/NC(=O)C(C)Nc2cccc3ccccc23)n1 (stereo unspecified) | 4 | 88* | 78* | 7 | -20 | -5 | -20 | -6 | 0 | -6 | -3
O=C1C(=NO)CC(c2ccccc2)N1c1ccccc1 (stereo unspecified) | · | · | · | · | 7 | · | · | · | · | · | ·
COc1ccc(-c2csc3ncnc(N4CCN(c5ccc(OC)cc5)CC4)c23)cc1 | -1 | -9 | -9 | 42 | -4 | 7 | · | · | · | · | ·
O=C(O)CCN1C(=O)/C(=C\c2cccc(Oc3ccccc3)c2)SC1=S | 6 | 97* | 96* | -4 | 25 | 62* | 2 | 101* | 104* | 32 | 90*
O=C(O)c1ccc(/C=C/c2ccc3cccc(O)c3n2)cc1 | 3 | 95* | 95* | 40 | -110 | 98* | 98* | 99* | 102* | 97* | 78*
O=[N+]([O-])c1cccc(-c2nc(-c3ccncc3)no2)c1 | -2 | 6 | -15 | 8 | 24 | 9 | · | · | · | · | ·
Cc1nnc(SCC(=O)Nc2cccc(S(=O)(=O)N3CCCC3)c2)n1C1CC1 | · | · | · | · | 0 | · | · | · | · | · | ·
Cc1ccc(C(=O)Nc2ncc(Cc3ccccc3)s2)o1 | 12 | 71* | 51* | 4 | -10 | 63* | 6 | 68* | 92* | 62* | 56*
CN(Cc1ccccc1)C(=O)c1ccccc1N(C)S(=O)(=O)c1ccccc1 | · | 4 | -7 | · | 2 | -2 | · | · | · | · | ·
Cc1ccc(S(=O)(=O)Cn2nnnc2C(C(C)C)N2CCSCC2)cc1 (stereo unspecified) | 3 | -2 | -11 | -1 | 15 | -10 | · | · | · | · | ·
O=C(N/N=C/c1ccc2ncccc2c1)c1ccco1 | 31* | 66* | 33 | 14 | 14 | 66* | 53* | 53* | 84* | 87* | 64*
